Assay [1] in a line: TOX21_p53_BLA_p3_viability: Viability Assessment in the Tox21 HCT-116 p53 Agonism Beta-lactamase Assay, Phase 3 (AID 2283593).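 Note: cells exposed to compound for 16 h before reading.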 In a few lines: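 Cellular ATP was quantified by CellTiter-Glo luminescence, read after 30 min at room temperature. Beforehand, HCT116 cells (4000/well) received compound 5 h post-seeding, 217-fold diluted from DMSO, then incubated 16 h at 37C.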
The target in assay [2] is Cellular tumor antigen p53 (Homo sapiens) (UniProt P04637). The assay can be described thus: TOX21_p53_BLA_p3_ratio: Tox21 HCT-116 p53 Agonism Beta-lactamase Assay, Ratio, Phase 3 (AID 2283596). In a few lines: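 HCT116 p53-bla cells (4000/well) given compound in DMSO (217-fold dilution) after 5 h, incubated 16 h at 37C. CCF4-AM substrate 2 h at room temperature; 460/530 nm emission ratio, gain fitted against DMSO.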

Assay [3] in a line: TOX21_p53_BLA_p4_viability: Viability Assessment in the Tox21 HCT-116 p53 Agonism Beta-lactamase Assay, Phase 4 (AID 2283597).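 Note: hits lower the luminescence signal meaning cytotoxicity.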 In a few lines:
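Luminescent ATP readout (CellTiter-Glo, 30 min, room temperature) in the same wells as the p53 bla ratio. HCT116 cells were treated for 16 h at 37C with DMSO-dissolved compounds.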

Assay [4] has as its target Cellular tumor antigen p53 (Homo sapiens) (UniProt P04637). The assay can be described thus: TOX21_p53_BLA_p5_ratio: Tox21 HCT-116 p53 Agonism Beta-lactamase Assay, Ratio, Phase 5 (AID 2283599). Summed up: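 Beta-lactamase reporter ratio (blue 460 nm over green 530 nm, 405 nm excitation) after 2 h CCF4-AM loading, in HCT-116 cells exposed 16 h at 37 C to compounds pinned at 217-fold dilution. Increases relative to DMSO baseline scored.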

A short description of assay [5]: TOX21_p53_BLA_p5_viability: Viability Assessment in the Tox21 HCT-116 p53 Agonism Beta-lactamase Assay, Phase 5 (AID 2283600). Summed up: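 Seeded cells (4000/well) settle 5 h before compound addition. Plates then incubate 16 h at 37C, receive FRET substrate for 2 h, and finally CellTiter-Glo, with luminescence measured after a 30 min room-temperature incubation.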

Assay [6] has as its target Cellular tumor antigen p53 (Homo sapiens) (UniProt P04637). Description: TOX21_p53_BLA_p4_ratio: Tox21 HCT-116 p53 Agonism Beta-lactamase Assay, Ratio, Phase 4 (AID 2283601). In a few lines:
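Signal is the blue/green (460nm/530nm) ratio of cleaved versus uncleaved CCF4-AM substrate, read after 2 h substrate loading. Cells were HCT116 carrying the p53-responsive beta-lactamase reporter, dosed 16 h at 37C, 5% CO2; CellTiter-Glo measured in parallel.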

Assay [7] is described as follows: Tanguay_ZF_120hpf_MORT_legacy: (Legacy) Oregon State University Tanguay Lab 120 Hour Post-fertilization zebrafish Assay for Mortality (AID 2283633).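 For AC50: fitted as increase in binary mortality versus DMSO negative control.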 In a few lines: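 Single dechorionated Tropical 5D embryos were held with test chemical (0.64% DMSO final) from 6 to 120 hpf at 28C under foil. Deaths at 24 or 120 hpf were recorded as binary calls, analysed for increase over DMSO controls.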

The nature of assay [8]: Tanguay_ZF_120hpf_AXIS_legacy: (Legacy) Oregon State University Tanguay Lab 120 Hour Post-fertilization zebrafish Assay for Body Axis Malformation (AID 2283635).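 For AC50: potency for an increased fraction of larvae scored with body axis malformation.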 Summed up: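 Each dechorionated embryo was exposed alone from 6 hpf, with DMSO at 0.64% (vol/vol) and trimethyltin chloride 5 uM as positive control. Axis malformation was recorded at 120 hpf unless the embryo had died.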

Assay [9] is described as follows: Tanguay_ZF_120hpf_EYE_legacy: (Legacy) Oregon State University Tanguay Lab 120 Hour Post-fertilization zebrafish Assay for Eye Malformation (AID 2283636). Summed up: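 Read-out is binary presence or absence of eye malformation, scored by brightfield microscopy at 120 hpf. Single larvae were exposed from 6 hpf in embryo medium containing 0.64% DMSO, with DMSO as baseline.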

Assay [10] can be described thus: Tanguay_ZF_120hpf_SNOU_legacy: (Legacy) Oregon State University Tanguay Lab 120 Hour Post-fertilization zebrafish Assay for Snout Malformation (AID 2283637). In a few lines:
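Snout malformation read as a yes/no call on brightfield images of 120 hpf larvae (Tropical 5D strain). Static exposure began at 6 hpf on dechorionated embryos in 0.64% DMSO, with gain of signal analysed versus DMSO controls.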

The nature of assay [11]: Tanguay_ZF_120hpf_JAW_legacy: (Legacy) Oregon State University Tanguay Lab 120 Hour Post-fertilization zebrafish Assay for Jaw Malformation (AID 2283638).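 For AC50: active means more embryos with jaw malformation than DMSO controls.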 In a few lines:
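Wild-type 5D embryos, chorion removed at 4 hpf, dosed singly from 6 hpf; 28C static, sealed, foil-covered, to 120 hpf. Endpoint: jaw defect yes/no (brightfield); mortality excludes scoring.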

Assay [12] is described as follows: Tanguay_ZF_120hpf_OTIC_legacy: (Legacy) Oregon State University Tanguay Lab 120 Hour Post-fertilization zebrafish Assay for Otic Vesicle Malformation (AID 2283639). In a few lines: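 Tropical 5D wild-type zebrafish embryos were exposed statically in sealed, foil-covered plates at 28C until 120 hpf, with 0.64% (vol/vol) DMSO final. Otic vesicle malformation was scored present/absent by brightfield microscopy, with DMSO as baseline.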

Assay [13] is described as follows: Tanguay_ZF_120hpf_BRAI_legacy: (Legacy) Oregon State University Tanguay Lab 120 Hour Post-fertilization zebrafish Assay for Brain Malformation (AID 2283641). Summed up:
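Static exposure of staged wild-type embryos until 120 hpf, kept at 28C with light excluded and final DMSO of 0.64% (vol/vol). Presence or absence of brain malformation was noted under brightfield; mortality precluded scoring.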

Assay [14] is described as follows: Tanguay_ZF_120hpf_PFIN_legacy: (Legacy) Oregon State University Tanguay Lab 120 Hour Post-fertilization zebrafish Assay for Pectoral Fin Malformation (AID 2283648).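 Note: each larva judged yes or no for fin defect by brightfield with dead larvae skipped.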 Summed up:
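5D WT zebrafish; pronase dechorionation 4 hpf; 1 embryo/well at 6 hpf; static exposure to 120 hpf, 28C, sealed, foil-covered; final DMSO 0.64% v/v; 5 uM trimethyltin chloride positive control; fin defect scored yes/no.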

Assay [15] is described as follows: Tanguay_ZF_120hpf_CFIN_legacy: (Legacy) Oregon State University Tanguay Lab 120 Hour Post-fertilization zebrafish Assay for Caudal Fin Malformation (AID 2283649). In a few lines: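 Single dechorionated 5D wild-type embryos are dosed at 6 hpf (final DMSO 0.64%) and held statically at 28C. Caudal fin malformation is recorded as present or absent at 120 hpf under brightfield, excluding dead embryos.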

Assay [16] is described as follows: Tanguay_ZF_120hpf_PIG_legacy: (Legacy) Oregon State University Tanguay Lab 120 Hour Post-fertilization zebrafish Assay for Pigmentation Malformation (AID 2283650). In a few lines:
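Pronase dechorionation at 4 hpf; embryos plated at 6 hpf, one per well; static exposure, sealed and foil-covered, 28C, to 120 hpf; pigmentation read by brightfield, binary; DMSO 0.64% baseline, 5uM trimethyltin chloride positive control.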

The nature of assay [17]: Tanguay_ZF_120hpf_CIRC_legacy: (Legacy) Oregon State University Tanguay Lab 120 Hour Post-fertilization zebrafish Assay for Circulatory Malformation (AID 2283651). Summed up: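 Tropical 5D wild-type embryos, dechorionated with pronase at 4 hpf, were placed singly in wells at 6 hpf and exposed statically at 28C to 120 hpf (0.64% DMSO final). Circulatory malformation was scored present/absent by brightfield microscopy.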

Assay [18] can be described thus: Tanguay_ZF_120hpf_YSE_legacy: (Legacy) Oregon State University Tanguay Lab 120 Hour Post-fertilization zebrafish Assay for Yolk Sac Edema (AID 2283634). In a few lines:
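Single dechorionated embryos were held in sealed plates at 28C with test chemical (0.64% DMSO final) from 6 hpf until 120 hpf. Edema of the yolk sac was then recorded as a binary endpoint; non-mortality endpoints were skipped for dead embryos.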

The nature of assay [19]: Tanguay_ZF_120hpf_SOMI_legacy: (Legacy) Oregon State University Tanguay Lab 120 Hour Post-fertilization zebrafish Assay for Somite Malformation (AID 2283647). In a few lines:
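Somitogenesis defects are recorded as binary calls in whole larvae at 120 hpf after continuous static chemical exposure starting at 6 hpf in dechorionated 5D embryos. DMSO serves as negative control and baseline.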

Assay [20] can be described thus: Tanguay_ZF_120hpf_PE_legacy: (Legacy) Oregon State University Tanguay Lab 120 Hour Post-fertilization zebrafish Assay for Pericardial Edema (AID 2283640). Summed up: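 Zebrafish larvae are exposed from early development to 120 hpf at 28C, with 0.64% DMSO final. Each surviving larva receives a yes/no pericardial edema call by brightfield imaging, analysed relative to the DMSO baseline.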

Several values for one entry are separate records, joined by “and”; a condition that tells them apart may be missing. Equal entries are not always repeated. Results filed as inconclusive are left out. Some compounds were tested as several samples or in several runs, with calls that do not always agree. Activity calls are given as the source filed them. Rule for the calls: active = hit-call score of the fitted dose curve at least 0.9, where 1 is the maximum; inconclusive = response in the unintended direction; inactive = score below 0.9.

Cellular tumor antigen p53 (Homo sapiens), sequence (P04637 whole entry, looked up): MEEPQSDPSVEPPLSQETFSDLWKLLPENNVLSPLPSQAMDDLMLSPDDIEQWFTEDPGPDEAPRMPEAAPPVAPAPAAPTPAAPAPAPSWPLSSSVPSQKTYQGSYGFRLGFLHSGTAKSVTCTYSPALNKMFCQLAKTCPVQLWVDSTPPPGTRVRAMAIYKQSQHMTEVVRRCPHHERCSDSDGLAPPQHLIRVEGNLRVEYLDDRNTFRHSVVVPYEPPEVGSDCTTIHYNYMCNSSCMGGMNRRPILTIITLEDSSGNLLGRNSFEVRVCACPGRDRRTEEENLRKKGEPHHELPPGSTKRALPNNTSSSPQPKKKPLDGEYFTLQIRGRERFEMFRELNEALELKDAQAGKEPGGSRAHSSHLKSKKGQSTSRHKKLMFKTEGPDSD

As to `Cc1ncc(CO)c(CO)c1O`, the call in assay [1], in [2], in [3], in assay [4], in assay [5] and in assay [6] was inactive. Also, the compound was called inactive in assay [7], in assay [8], in assay [9], in [10], in assay [11] and in assay [12]. In addition, the result in [13], in assay [14], in assay [15], in [16] and in [17] was inactive.

For `Cc1c2ccccc2c(C)c2c1ccc1ccccc12`, the AC50 in assay [1] is 61.5 µM (active); in assay [2], 29.5 µM (active) and 52.5 µM (active); in assay [3] it was 56.3 µM (active); in assay [4], 41.7 µM (active); in [6], 43.2 µM (active) and 30.5 µM (active); in [15] it was 25.8 µM (active). Also, the outcome in [1], in assay [3], in assay [4], in assay [5], in [7] and in [18] was inactive. Also, the compound was classed as inactive in assay [8], in assay [9], in assay [10], in assay [11], in [12] and in assay [13]. The compound was classed as inactive in assay [19], in assay [14], in assay [16] and in [17].

As for `CC(O)CC(C)(C)O` (stereo not drawn), the compound was called inactive in [1], in assay [2], in [3], in assay [4], in assay [5] and in assay [6]. Also, the outcome in [7], in [18], in assay [8], in [9], in [10] and in assay [11] was inactive. In addition, the call in [12], in [20], in assay [13], in assay [14], in assay [15] and in assay [16] was inactive. Besides, in [17], the call was inactive.

As to `Clc1ccccc1C(c1ccccc1)(c1ccccc1)n1ccnc1`, the AC50 in assay [1] is 81.9 µM (active); in assay [2] it was 74.1 µM (active); in assay [3] it was 34.5 µM (active) and 15.3 µM (active); in assay [4] it was 86.2 µM (active); in assay [5], 85.1 µM (active); in assay [6], 60.2 µM (active) and 16.6 µM (active). The results for the AC50 in [8], in [11] and in assay [13] were 14.8 µM (active), 1.2 µM (active) and 87.3 µM (active), respectively. For the same compound, the compound was called inactive in assay [1], in assay [2], in assay [4], in assay [5], in assay [7] and in assay [9]. Further, the result in assay [10], in [12], in [14], in assay [15] and in assay [17] was inactive.

With `O=c1c(-c2ccc(O)cc2)coc2cc(O)cc(O)c12`, the compound was classed as inactive in assay [1], in assay [2], in assay [3], in assay [4], in assay [5] and in assay [6]. The outcome in [18], in assay [8], in [9], in assay [10], in [11] and in assay [12] was inactive. Besides, the result in [13], in [14], in assay [15], in [16] and in [17] was inactive. For the same compound, in [7], the AC50 is 26.1 µM (active).

For `CN1C(=O)N(c2ccccc2Br)Cc2cnc(Nc3ccc4c(c3)OCC(CO)O4)nc21` (stereo not drawn), the compound was called inactive in assay [1], in [5], in assay [7], in assay [12], in assay [13] and in assay [14]. Moreover, the outcome in [15] and in assay [17] was inactive. The AC50 was 13.8 µM (active) in [2]; 46.1 µM (active) in assay [3]; 13.6 µM (active) in [4]; 14.2 µM (active) in assay [6]; 2.03 µM (active) in assay [8]; 3.44 µM (active) in assay [9]. Further, the AC50 in assay [10] was 2.27 µM (active); in assay [11] it was 0.972 µM (active); in assay [16] it was 49.7 µM (active).

Broadly, the AC50 is the midpoint of the concentration-response curve, whichever way the signal moves.
